This is a sample that favours compounds with a hit; in the whole collection about 3% have one here.
PLK1 PBD block = inhibitors of human PLK1 polo-box domain binding; P53350; Plk1 PBD binding of FITC phosphopeptide, fluorescence polarization; Potency, µM, most hits filed as inhibitors; 360,000 tested, 2.8% active; also: series mostly up to about 57 µM; nearly all actives have a fitted effect of over 65% in size
GCN5L2 inh = blocks human GCN5L2 histone acetyltransferase; GCN5L2 HAT assay, ThioGlo1 CoA-SH fluorescence; Potency, µM (top dose mostly 58.9 µM), actives largely listed as inhibitors; 390,000 tested, 0.21% active
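Fluorescence readout, Ex340nm/Em540nm: ThioGlo1 (50uM final) reacts with free CoA thiol released as 20nM GCN5L2 acetylates H3(1-25) peptide (75uM) using acetyl-CoA (70uM). Compound and enzyme sat 15 min beforehand; 20 min room-temperature reaction.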
12-LOX inh = inhibitors of human 12S-lipoxygenase ALOX12; purified 12hLO, xylenol orange hydroperoxide absorbance; 580,000 tested, 1.1% active; Potency, µM (highest dose often 108 µM), most hits filed as inhibitors; AID 1671190
Target sequence (P18054 whole entry, looked up): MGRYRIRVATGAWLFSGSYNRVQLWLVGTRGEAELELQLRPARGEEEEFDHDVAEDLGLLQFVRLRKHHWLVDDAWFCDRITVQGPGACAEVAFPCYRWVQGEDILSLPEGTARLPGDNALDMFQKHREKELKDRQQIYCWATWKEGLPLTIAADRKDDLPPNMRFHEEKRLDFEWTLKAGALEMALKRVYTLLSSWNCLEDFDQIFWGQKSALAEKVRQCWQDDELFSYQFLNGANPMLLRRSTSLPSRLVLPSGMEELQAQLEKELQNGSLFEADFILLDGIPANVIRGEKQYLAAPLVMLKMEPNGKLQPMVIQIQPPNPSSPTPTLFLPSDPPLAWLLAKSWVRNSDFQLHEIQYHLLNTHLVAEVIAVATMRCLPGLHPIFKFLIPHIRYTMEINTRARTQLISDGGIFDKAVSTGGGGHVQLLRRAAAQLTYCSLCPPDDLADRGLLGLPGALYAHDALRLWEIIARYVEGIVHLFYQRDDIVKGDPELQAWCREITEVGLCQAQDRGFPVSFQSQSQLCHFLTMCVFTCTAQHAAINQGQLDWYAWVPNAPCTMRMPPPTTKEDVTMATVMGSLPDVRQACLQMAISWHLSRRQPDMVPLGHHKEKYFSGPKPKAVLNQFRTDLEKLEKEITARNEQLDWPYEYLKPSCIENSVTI
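Purified human 12hLO at 150 nM in 25 mM Hepes, 0.01% Triton X-100, pH 7.0, preincubated 15 min at room temperature with compound. Reaction started with 40 uM arachidonic acid, 30 min at room temperature. Hydroperoxide measured by Fe-xylenol orange, 573/405 nm absorbance ratio.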
VDR inhibitor = vitamin D3 receptor (human) inhibition; VDR-SRC2-3 peptide fluorescence polarization, 2 h; Potency, µM, usual class: inhibitors; 400,000 tested, 0.93% active; P11473
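Inhibition of the VDR/SRC2-3 peptide interaction is quantified by fluorescence polarization. Compounds (23 nl, pintool) incubate with the reagents for 2 hours at ambient room temperature.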
Numbers stand for hits; ! = not active in a repeat. Calls follow the shape of the dose curve; as a rule, active = well fitted curve in the direction sought with a large enough effect; inconclusive = small, poorly fitted or top-dose-only effect, or another doubt; inactive = no such curve, though single readings can be large; an effect the other way counts as inactive or inconclusive.

Screening Clc1ccc(-c2csc(NC3CC3)n2)cc1Cl returned 12-LOX inh 10µM.
COc1ccc(-n2nc(C(=O)NCCCN3CCOCC3)c3ccccc3c2=O)c(OC)c1 was read as PLK1 PBD block 21µM, GCN5L2 inh inactive, 12-LOX inh inactive and VDR inhibitor inconclusive.
`Clc1ccc(-c2nnc3sc(Cc4cccs4)nn23)c(Cl)c1` gave PLK1 PBD block inactive, GCN5L2 inh inactive, 12-LOX inh inactive and VDR inhibitor inactive.
`O=C(Nc1nc(=O)n(C(=O)c2cccc(C(F)(F)F)c2)s1)c1ccccc1` gave PLK1 PBD block 17µM, GCN5L2 inh inactive, 12-LOX inh inconclusive and VDR inhibitor 14µM.
For COc1cccc(CNC(=O)c2cccc(S(=O)(=O)N3CCN(C)CC3)c2)c1 the results were PLK1 PBD block inactive, GCN5L2 inh inactive, 12-LOX inh 40µM and VDR inhibitor inactive.
`CN1C(=O)C(Cc2nc3ccccc3c(=O)n2CCCO)c2ccccc21` (stereo not drawn) gave 12-LOX inh inactive.
Screening O=c1c2ccccc2sn1-c1ccc(S(=O)(=O)N2CCCCC2)cc1 returned PLK1 PBD block 1.34µM, 12-LOX inh inconclusive and VDR inhibitor inactive.
For CCOc1cc(C(N)=O)cc(Cl)c1OCC the results were PLK1 PBD block 21µM, GCN5L2 inh inactive, 12-LOX inh inactive and VDR inhibitor inactive.
For Cc1ccccc1NC(=O)CNc1nc(Nc2ccccc2)nc(Nc2ccccc2)n1 the results were 12-LOX inh 15.8µM.
`C/C(CC1(O)C(=O)N(Cc2ccccc2)c2ccccc21)=N\O` (stereo not drawn) gave PLK1 PBD block inactive, 12-LOX inh inconclusive and VDR inhibitor inactive.
`O=C(Cc1cccc(Cl)c1)N1CCC(c2nn(-c3ccccc3)c(=O)[nH]2)CC1` gave 12-LOX inh inactive.
Screening c1ccc(C2=Nn3c(nnc3-c3cccs3)SC2)cc1 returned PLK1 PBD block inactive, GCN5L2 inh inactive, 12-LOX inh inactive and VDR inhibitor inactive.
For CCCCCCCc1nc2nc(C)c(Br)c(=O)n2[nH]1 the results were PLK1 PBD block 27µM, GCN5L2 inh inactive, 12-LOX inh inactive and VDR inhibitor inactive.
`S=C(NCCc1ccccc1)Nc1ccc(Cl)cc1NC(=S)NCCc1ccccc1` gave 12-LOX inh 18µM.
For Cc1oc(-c2ccccc2F)nc1CSCC(=O)NC1CC1 the results were PLK1 PBD block 27µM, GCN5L2 inh inactive, 12-LOX inh inactive and VDR inhibitor inconclusive.
`O=C(O)c1c2ccccc2cc2ccccc12` gave GCN5L2 inh inactive, 12-LOX inh inactive and VDR inhibitor inactive.
`c1ccc(CN2CCN(CCOCCOc3ccc4c(c3)CCC4)CC2)cc1` gave PLK1 PBD block inactive, GCN5L2 inh inactive, 12-LOX inh 50µM and VDR inhibitor inactive.
For c1csc(-c2cc3ccccn3c2)c1 the results were 12-LOX inh inactive.
CC1CC(C)CN(C(=O)c2ccc(Oc3ccccc3)cc2)C1 (stereo not drawn) was read as 12-LOX inh inactive.
For CN(C)C(=O)CN1CCN(C(=O)c2cc(-c3cccnc3)nc3ccccc23)CC1 the results were 12-LOX inh inactive.
`Cc1nn(Cc2ccccc2)c2c1C(c1cccc(Cl)c1)C(C#N)=C(N)O2` (stereo not drawn) gave PLK1 PBD block 27µM, GCN5L2 inh inactive, 12-LOX inh inconclusive and VDR inhibitor inconclusive.
`CCOC(=O)CCC(=O)NNC(=O)c1ccc(NC(=O)c2ccccc2)cc1` gave PLK1 PBD block 30µM, GCN5L2 inh inactive, 12-LOX inh inactive and VDR inhibitor inactive.
Cc1cncc2cccc(S(=O)(=O)N3CCCN(C(=O)CN)C[C@@H]3C)c12 was read as 12-LOX inh 4.32µM.
Screening COc1cc(C(C2C(=O)CC(C)(C)CC2=O)C2C(=O)CC(C)(C)CC2=O)ccc1O returned PLK1 PBD block inconclusive, GCN5L2 inh inactive, 12-LOX inh inconclusive and VDR inhibitor inconclusive.
`C=CCNc1nc(-c2cc3ccccc3o2)cs1` gave PLK1 PBD block inactive, GCN5L2 inh inactive, 12-LOX inh 50µM and VDR inhibitor inactive.
For C=CCOC(=O)C(=O)/C=C/c1ccc2c(c1)Cc1ccccc1-2 the results were PLK1 PBD block inconclusive, GCN5L2 inh inactive, 12-LOX inh 14µM and VDR inhibitor 22µM.
For COc1ccc(C(=O)CSc2nnc(Nc3ccccc3F)s2)c(OC)c1 the results were 12-LOX inh inactive.
